According to the supplement of paper PMC13094657:
± gives the standard deviation of the averaged measurements.

How the values were obtained:
[1] = tested on: MDA-MB-231; assay: cell viability relative to vehicle unstimulated control (fraction); higher = more viable cells; conditions: pre-treatment time: 18 h then 24 h IFNg/TNF
[2] = tested on: MDA-MB-231; assay: kynurenine production, fold change vs DMSO IFNg/TNF control; higher = more kynurenine produced (less inhibition); conditions: pre-treatment time: 18 h then 24 h IFNg/TNF
Method in brief: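 MDA-MB-231 cells (7 × 10^4/well, 96-well plates, seeded 24 h earlier) were pre-treated 18 h with each natural product in 0.1% DMSO, then stimulated 24 h with IFNγ (1 U/ml) and TNF (6.25 ng/ml) at 37°C. Supernatant kynurenine was read at 492 nm after trichloroacetic acid and p-dimethylaminobenzaldehyde treatment, against 0–100 μM standards. Kynurenine production is the fold change over cytokine-stimulated vehicle wells on the same plate, averaged over duplicate plates in the first screening round.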
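Throughout, for cell viability relative to vehicle unstimulated control: viability of the cells left after supernatant collection, read with Deep Blue dye added for 4 h, as absorbance at 570 nm minus 600 nm.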

| SMILES | cell viability [1] | kynurenine production [2] |
| --- | --- | --- |
| C[C@@H]1O[C@@H](O[C@H]2[C@H](O[C@H]3[C@H](O[C@H]4CC[C@]5(C)[C@H]6CC=C7[C@@H]8CC(C)(C)CC[C@]8(C(=O)O)CC[C@@]7(C)[C@]6(C)CC[C@H]5C4(C)C)OC[C@H](O)[C@@H]3O)O[C@H](CO)[C@@H](O)[C@@H]2O)[C@H](O)[C@H](O)[C@H]1O [Raddeanin A] (compound dose: 10 uM) | 0.0234 ± 0.033 | 0.116 ± 0.011 |
| C[C@H]1COC2=C1C(=O)C(=O)c1c2ccc2c1CCCC2(C)C [Cryptotanshinone] (compound dose: 10 uM) | 0.885 ± 0.048 | 0.3818 ± 0.0038 |
| C=C1C[C@@]23CC[C@H]4[C@@](C)(CCC[C@@]4(C)C(=O)O[C@@H]4O[C@H](CO)[C@@H](O)[C@H](O)[C@H]4O)[C@@H]2CC[C@]1(O[C@@H]1O[C@H](CO)[C@@H](O)[C@H](O)[C@H]1O)C3 [Rubusoside] (compound dose: 10 uM) | 1.07 ± 0.02 | 0.88 ± 0.065 |
| COC(=O)C1=CO[C@@H](O[C@@H]2O[C@H](CO)[C@@H](O)[C@H](O)[C@H]2O)[C@@H]2[C@H](C)O[C@@H](O)C[C@H]12 [Morroniside] (compound dose: 10 uM) | 1.015 ± 0.0011 | 1.22 ± 0.21 |
| C[C@@H]1CC[C@@]2(OC1)O[C@H]1C[C@H]3[C@@H]4CC=C5C[C@@H](O[C@@H]6O[C@H](CO)[C@@H](O)[C@H](O[C@@H]7O[C@H](CO)[C@@H](O)[C@H](O)[C@H]7O)[C@H]6O[C@@H]6O[C@@H](C)[C@H](O)[C@@H](O)[C@H]6O)CC[C@]5(C)[C@H]4CC[C@]3(C)[C@H]1[C@@H]2C [Gracillin] (compound dose: 10 uM) | 0.0777 ± 0.08 | 0.202 ± 0.016 |
| C=C1[C@H](OC(=O)c2cccnc2)C[C@H]2[C@@H](/C=C(\C)C(=O)[C@@]3(OC(C)=O)C[C@H](C)[C@H](OC(=O)c4ccccc4)[C@@H]3[C@H]1OC(C)=O)C2(C)C [Euphorbia factor L9] (compound dose: 10 uM) | 1.07 ± 0.095 | 0.226 ± 0.028 |
| CC(C)=CCC[C@](C)(O[C@@H]1O[C@H](CO)[C@@H](O)[C@H](O)[C@H]1O)[C@H]1CC[C@]2(C)[C@@H]1[C@H](O)C[C@@H]1[C@@]3(C)CC[C@H](O)C(C)(C)[C@@H]3[C@@H](O[C@@H]3O[C@H](CO)[C@@H](O)[C@H](O)[C@H]3O)C[C@]12C [Ginsenoside Rg1] (compound dose: 10 uM) | 0.975 ± 0.025 | 0.782 ± 0.22 |
| C/C1=C\CC/C(C)=C/C2C(CC/C(C)=C/CC1)C2(C)C (stereo not drawn) [Casbene] (compound dose: 10 uM) | 1.11 ± 0.042 | 0.871 ± 0.056 |
| CCCCCCCCCCCCCC(=O)O[C@@]12[C@H](O)[C@@H](C)[C@@]3(O)[C@@H](C=C(CO)C[C@]4(O)C(=O)C(C)=C[C@@H]34)[C@H]1C2(C)C [Phorbol 13-myristate] (compound dose: 10 uM) | 1.03 ± 0.065 | 0.635 ± 0.081 |
| C=C1C[C@@]23CC[C@H]4[C@@](C)(CCC[C@@]4(C)C(=O)O)[C@@H]2CC[C@]1(O)C3 [Steviol] (compound dose: 10 uM) | 1.1 ± 0.014 | 0.964 ± 0.38 |
| C/C=C(/C)C(=O)O[C@H]1C(C)=C[C@]23C(=O)[C@@H](C=C4COC(C)(C)O[C@H]4[C@]12O)[C@H]1[C@@H](C[C@H]3C)C1(C)C [Ingenol-5,20-acetonide-3-O-angelate] (compound dose: 10 uM) | 0.971 ± 0.025 | 0.918 ± 0.23 |
| CC=C1[C@H](O[C@@H]2O[C@H](CO)[C@@H](O)[C@H](O)[C@H]2O)OC=C(C(=O)OC)[C@H]1CC(=O)OC[C@H]1O[C@@H](OCCc2ccc(O)cc2)[C@H](O)[C@@H](O)[C@@H]1O (stereo in doubt) [Specnuezhenide] (compound dose: 10 uM) | 1 ± 0.026 | 0.905 ± 0.21 |
| CC1=CC[C@@](O)(C(C)C)CC1 [Terpinen-4-ol] (compound dose: 10 uM) | 1.12 ± 0.0039 | 0.984 ± 0.17 |
| C/C(=C\C(=O)CC(C)C(=O)O)[C@H]1C[C@H](O)[C@@]2(C)C3=C(C(=O)C[C@]12C)[C@@]1(C)CCC(=O)C(C)(C)[C@@H]1C[C@@H]3O (stereo partly drawn) [Ganoderenic acid A] (compound dose: 10 uM) | 1.03 ± 0.068 | 0.817 ± 0.31 |
| O=c1cc(-c2ccc(O)cc2)oc2cc(O)cc(O)c12 [Apigenin] (compound dose: 10 uM) | 0.96 ± 0.053 | 0.806 ± 0.026 |
| C=C1C(=O)O[C@@H]2[C@H]3C(C)=CC[C@@]34O[C@@]4(C)CC[C@@H]12 [Arglabin] (compound dose: 10 uM) | 1.01 ± 0.041 | 0.822 ± 0.039 |
| C[C@@H]1O[C@@H](O[C@H]2[C@H](OC(=O)[C@]34CCC(C)(C)C[C@H]3C3=CC[C@@H]5[C@@]6(C)C[C@H](O)[C@H](O[C@@H]7O[C@H](CO)[C@@H](O)[C@H](O)[C@H]7O)C(CO)(CO)[C@@H]6CC[C@@]5(C)[C@]3(C)C[C@H]4O)OC[C@H](O)[C@@H]2O)[C@H](O)[C@H](O)[C@H]1O[C@@H]1OC[C@@H](O)[C@H](O)[C@H]1O [Deapioplatycodin D] (compound dose: 10 uM) | 0.93 ± 0.031 | 0.643 ± 0.13 |

| SMILES | cell viability [1] | kynurenine production [2] |
| --- | --- | --- |
| C[C@@H]1CC[C@]2(C(=O)O[C@@H]3O[C@H](CO)[C@@H](O)[C@H](O)[C@H]3O)CC[C@]3(C)C(=CC[C@@H]4[C@@]5(C)CC[C@H](O)[C@@](C)(CO)[C@@H]5CC[C@]43C)[C@@H]2[C@]1(C)O [Pedunculoside] (compound dose: 10 uM) | 0.967 ± 0.074 | 1 ± 0.29 |
| COc1cc2cc3c4c(cc5c(c4c2cc1OC)OCO5)CCN3C [Dehydrodicentrine] (compound dose: 10 uM) | 0.946 ± 0.021 | 0.807 ± 0.12 |
| CC(=O)O[C@@]12CO[C@@H]1C[C@H](O)[C@@]1(C)C(=O)[C@H](O)C3=C(C)[C@@H](OC(=O)[C@H](O)[C@@H](NC(=O)OC(C)(C)C)c4ccccc4)C[C@@](O)([C@@H](OC(=O)c4ccccc4)[C@H]21)C3(C)C [Docetaxel] (compound dose: 10 uM) | 0.923 ± 0.067 | 0.758 ± 0.051 |
| C/C=C(\C)C(=O)O[C@H]1[C@H](O)[C@]2(COC(C)=O)[C@H](O)C[C@]3(C)C(=CC[C@@H]4[C@@]5(C)CC[C@H](O[C@@H]6O[C@H](C(=O)O)[C@@H](O[C@@H]7O[C@H](CO)[C@@H](O)[C@H](O)[C@H]7O)[C@H](O)[C@H]6O[C@@H]6O[C@H](CO)[C@@H](O)[C@H](O)[C@H]6O)[C@](C)(CO)[C@@H]5CC[C@]43C)[C@@H]2CC1(C)C [Isoescin IA] (compound dose: 10 uM) | 1.001 ± 0.0061 | 0.779 ± 0.12 |
| C=C(C)[C@@H]1CC[C@]2(C=O)CC[C@]3(C)[C@H](CC[C@@H]4[C@@]5(C)CC[C@H](O)C(C)(C)[C@@H]5CC[C@]43C)[C@@H]12 [Betulinaldehyde] (compound dose: 10 uM) | 1.005 ± 0.0091 | 0.697 ± 0.12 |
| CC(C)=CCC[C@](C)(O[C@@H]1O[C@H](CO)[C@@H](O)[C@H](O)[C@H]1O)[C@H]1CC[C@]2(C)[C@@H]1[C@H](O)C[C@@H]1[C@@]3(C)CC[C@H](O[C@@H]4O[C@H](CO)[C@@H](O)[C@H](O)[C@H]4O)C(C)(C)[C@@H]3CC[C@]12C [Ginsenoside F2] (compound dose: 10 uM) | 0.992 ± 0.033 | 0.818 ± 0.12 |
| C=C1C(=O)[C@]23[C@H](O)[C@H]1CC[C@H]2[C@@]12CO[C@]3(O)[C@@H](O)[C@@H]1C(C)(C)CC[C@@H]2O [Oridonin] (compound dose: 10 uM) | 0.917 ± 0.017 | 0.73 ± 0.054 |
| C[C@@H]1O[C@@H](O[C@H]2[C@H](O)[C@@H](O)[C@H](OC[C@H]3O[C@@H](OC(=O)[C@]45CCC(C)(C)C[C@H]4C4=CC[C@@H]6[C@@]7(C)CC[C@H](O[C@@H]8OC[C@H](O)[C@H](O)[C@H]8O)[C@@](C)(CO)[C@@H]7CC[C@@]6(C)[C@]4(C)CC5)[C@H](O)[C@@H](O)[C@@H]3O)O[C@@H]2CO)[C@H](O)[C@H](O)[C@H]1O [Cauloside D] (compound dose: 10 uM) | 0.997 ± 0.083 | 1.23 ± 0.19 |
| C=CC(=C)CCC=C(C)C [Myrcene] (compound dose: 10 uM) | 1.02 ± 0.055 | 0.867 ± 0.1 |
| O=c1ccoc2cc(O)cc(O)c12 [5.7-dihydroxychromone] (compound dose: 10 uM) | 0.9229 ± 0.0012 | 0.868 ± 0.023 |
| C=C(C)[C@@H]1CC=C(C)C(=O)C1 [L(-)-carvone] (compound dose: 10 uM) | 0.965 ± 0.069 | 0.974 ± 0.049 |
| CC(=O)O[C@]12CCC(C)=CC[C@]13CC[C@H]2[C@@](C)(/C=C/C=C(\C)C(=O)O)OC3=O [Pseudolaric Acid  A] (compound dose: 10 uM) | 0.834 ± 0.11 | 0.449 ± 0.12 |
| C=CCC(=NOS(=O)(=O)O)S[C@@H]1O[C@H](CO)[C@@H](O)[C@H](O)[C@H]1O (stereo in doubt) [Sinigrin] (compound dose: 10 uM) | 0.933 ± 0.014 | 1.04 ± 0.14 |
| C=C[C@H]1[C@H](O[C@@H]2O[C@H](CO)[C@@H](O)[C@H](O)[C@H]2O)OC=C2C(=O)OCC[C@]21O [Swertiamarin] (compound dose: 10 uM) | 0.9564 ± 0.0069 | 0.912 ± 0.14 |
| C/C1=C\[C@@H]2[C@H](CC/C(C)=C/CC(=O)/C(C)=C/CC1)C2(C)C [5-ketocasbene/9-ketocasbene] (compound dose: 10 uM) | 1.155 ± 0.0076 | 1.03 ± 0.12 |
| OC[C@H]1O[C@@H](O[C@@H]2OC=C[C@H]3[C@H](O)[C@@H]4O[C@]4(CO)[C@@H]23)[C@H](O)[C@@H](O)[C@@H]1O [Catalpol] (compound dose: 10 uM) | 0.896 ± 0.28 | 0.704 ± 0.58 |
| C/C1=C\CCC2=C[C@@H](OC2=O)c2c(C)coc2C1 [Linderalactone] (compound dose: 10 uM) | 0.998 | 0.815 ± 0.018 |
